Experiment [1] can be described thus: Cell Viability - HepG2 (AID 433; calls by dose curve;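 note: potency is the fitted concentration of half-maximal effect; cells exposed to compound for 40 hours; potency for ATP loss meaning cytotoxicity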). The note with it: qHTS. The essentials:
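HepG2 hepatocellular carcinoma cells (1500/well) were treated with compounds for 40 h at 37 °C in complete medium; intracellular ATP was read by CellTiter-Glo luminescence. Data were normalized to DMSO and 100 uM tamoxifen, and AC50 came from Hill fits.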
Background: qHTS replaces the single test concentration by a dilution series.

Experiment [2] is described as follows: Cell Viability - SH-SY5Y (AID 544).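 Note: cells exposed to compound for 40 hours; nearly all actives have a fitted effect of over 55% in size.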 Note: potency is the fitted concentration of half-maximal effect. To be noted: SH-SY5Y neuroblastoma cell viability; viability change, negative = cytotoxic: at 92.2 µM (top of the series). In outline: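 Luminescent ATP read-out (CellTiter-Glo) measures loss of viable SH-SY5Y neuroblastoma cells after 40 hr compound exposure at 37 °C. AC50 values derive from standard Hill modelling of qHTS concentration-response data.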

A short description of experiment [3]: Cell Viability - Mesenchymal (AID 546).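 Note: cells exposed to compound for 40 hours before reading.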 The note with it: mesenchymal cells viability, qHTS; series mostly up to 91.7 µM. In outline:
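Normal human renal glomerulus-derived kidney mesenchymal cells, 1000 per well in complete medium, were treated with compounds for 40 hr at 37 °C. Viability was read as intracellular ATP by CellTiter-Glo luminescence; AC50 values came from Hill-equation fits of qHTS concentration-response data.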

The nature of experiment [4]: Cellular Toxicity (caspase-3) HepG2 (AID 654).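 Note: cells exposed to compound for 16 hours before reading; 0% = DMSO alone and 100% = caspase signal from 100 µM tamoxifen.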 The note with it: HepG2 caspase-3 activation, luminescence, 0% = DMSO only, 100% = tamoxifen; series mostly up to 92.2 µM. The essentials:
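Cells plated 5 hr at 37 °C, compound added, incubated 16 hr at 37 °C. Caspase-Glo 3/7 reagent followed, 20 min at room temperature, then luminescence read. Activation scored as signal increase; AC50 from Hill fit.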

Experiment [5] is described as follows: Cellular Toxicity (caspase-3) HUV-EC-C (AID 656). To be noted: HUV-EC-C cells, caspase-3 activation (apoptosis), vehicle = 0, 100 µM tamoxifen = 100%; series mostly up to 92.2 µM. The essentials: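 HUV-EC-C endothelial cells, 1000/well, were pre-incubated 5 hr at 37°C, then exposed to compounds for 16 hr at 37°C. Caspase-Glo 3/7 luminescence was read after 20 min at room temperature. AC50 came from Hill fits, normalized to DMSO and 100 uM tamoxifen.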

A short description of experiment [6]: Cellular Toxicity (caspase-3) Mesangial (AID 660).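 Note: combined caspase 3 and 7 activity read by Caspase-Glo luminescence; cells exposed to compound for 16 h before the caspase read.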 To be noted: mesangial cells, normalized: DMSO 0%, 100 µM tamoxifen 100%; series mostly up to 91.7 µM. The essentials:
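Mesangial cells, 1000/well, 5 h settle at 37 °C; compound 16 h, 37 °C; Caspase-Glo 3/7 reagent 20 min RT; luminescence. Norm.: DMSO = 0%, tamoxifen 100 uM = 100%. AC50, Hill fit.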

Experiment [7] is described as follows: Cellular Toxicity (caspase-3) SK-N-SH (AID 661).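 Note: 0% = DMSO basal and 100% = 10 µM staurosporine.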 The note with it: SK-N-SH caspase-3 activation, qHTS; series mostly up to 91.7 µM. The essentials: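 Human neuroblastoma SK-N-SH, 1500 cells/well, 5 hr pre-incubation, then compound 16 hr, 37 °C. Caspase-Glo 3/7 reagent, 1 hr RT, luminescence. Norm. to DMSO/10 uM staurosporine; Hill-fit AC50.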
Experiment [8] in a line: Cellular Toxicity (caspase-3) Hek293 (AID 664).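 Note: cells exposed to compound for 16 h at 37 °C before readout.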 The note with it: HEK293 caspase-3 activation, DMSO = 0%, 100 µM tamoxifen = 100%; at 92.2 µM (top of the series). In outline:
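Cells plated, 5 hr at 37 °C; compounds added; 16 hr at 37 °C; Caspase-Glo 3/7 reagent, 20 min RT; luminescence read. Activation expressed relative to DMSO and 100 uM tamoxifen, AC50 by Hill model.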

Experiment [9] can be described thus: Cellular Toxicity (caspase-3) NIH 3T3 (AID 666).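 Note: caspase signal read after 16 h compound exposure; 0% = DMSO basal and 100% = 100 µM tamoxifen stimulation.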 To be noted: NIH 3T3 caspase-3 activation, apoptosis/toxicity; series mostly up to 92.2 µM. In outline:
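Luminescence from aminoluciferin released by caspase-3/7 cleavage of a peptide substrate served as read-out. Mouse fibroblast NIH 3T3 cells were exposed to compounds over a concentration range for 16 hours, and AC50 values came from standard Hill modelling.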

A short description of experiment [10]: Cell Viability - LYMP2-023 (AID 975).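 Note: cellular ATP measured by luciferase luminescence as viability proxy; cells exposed to compound for 24 hours at 37 °C; plate controls were DMSO only for no effect and 92 µM tetraoctylammonium bromide control for full effect; nearly all actives have a fitted effect of over 55% in size.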 The note with it: LYMP2-023 lymphoblastoid cell viability; series mostly up to 92.2 µM. In outline: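 2500 cells/well, 5 hr 37 C; cpd 24 hr 37 C; CellTiter-Glo, 30 min RT; luminescence. qHTS conc-response, Hill fit -> AC50. Pos ctrl tetraoctylammonium bromide.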
Experiment [11] in a line: Cell Viability - LYMP2-014 (AID 983).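 Note: cells exposed to compound for 24 h at 37 °C; plate controls were DMSO only for no effect and 92 µM tetraoctylammonium bromide for full effect; nearly all actives have a fitted effect of over 50% in size.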 The note with it: LYMP2-014 lymphoblastoid cells, viability qHTS; series mostly up to 92.2 µM. In outline:
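Luminescent ATP signal (CellTiter-Glo, 30 min at room temperature) serves as the viability read-out after 24 hr compound exposure at 37 C. Cells were seeded at 2500 per well and settled 5 hr beforehand.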

The nature of experiment [12]: Cell Viability - LYMP2-026 (AID 989).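 Note: cells exposed to compound for 24 h at 37 °C; % is set by controls: 0 for no effect and ±100 for the full control effect; nearly all actives have a fitted effect of over 50% in size.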 To be noted: LYMP2-026 lymphoblastoid cell viability, qHTS; series mostly up to 92.2 µM. In outline: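 Luminescent ATP signal (CellTiter-Glo, 30 min room temperature) measures viable lymphoblastoid cells after 24 hr compound treatment at 37 C. Decreased ATP reflects acute toxicity; AC50 values come from Hill-equation modeling.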

Experiment [13] deals with Peroxisome proliferator-activated receptor delta (Homo sapiens) (UniProt Q03181). The experiment can be described thus: qHTS assay for small molecule agonists of peroxisome proliferator-activated receptor delta signaling (AID 588534; calls by dose curve;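 note: 0% = DMSO basal wells and 100% = positive control agonist at 10 µM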). To be noted: HEK293T PPARdelta-UAS-bla, beta-lactamase ratio, 18 h; series mostly up to 76.7 µM. The essentials:
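Fluorescence from CCF4 substrate cleavage by beta-lactamase reporter, read 2 hrs at RT, measured agonist activity. Compounds were tested with 18 hrs exposure at 37 C. Concentration-response data fitted to Hill equation.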

Experiment [14] deals with Voltage-gated inwardly rectifying potassium channel KCNH2 (Homo sapiens) (UniProt Q12809). In words: qHTS Assay for Small Molecule Inhibitors of the Human hERG Channel Activity (AID 588834).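 Note: top concentration of the series differs between compounds; % is set by controls: 0 for no effect and ±100 for the full control effect; lower thallium flux fluorescence means stronger hERG block; nearly all actives have a fitted effect of over 50% in size.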 The note with it: U2OS BacMam hERG, FluxOR thallium flux fluorescence; series mostly up to 92.2 µM. The essentials: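 U2OS cells transduced with hERG via BacMam (MOI ~100), plated 2000/well, loaded with FluxOR thallium dye, compound ~10 min, then stimulation buffer; fluorescence decrease read kinetically; AC50 from Hill fits.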
Sequence of Voltage-gated inwardly rectifying potassium channel KCNH2 (Homo sapiens) (Q12809 whole entry, looked up): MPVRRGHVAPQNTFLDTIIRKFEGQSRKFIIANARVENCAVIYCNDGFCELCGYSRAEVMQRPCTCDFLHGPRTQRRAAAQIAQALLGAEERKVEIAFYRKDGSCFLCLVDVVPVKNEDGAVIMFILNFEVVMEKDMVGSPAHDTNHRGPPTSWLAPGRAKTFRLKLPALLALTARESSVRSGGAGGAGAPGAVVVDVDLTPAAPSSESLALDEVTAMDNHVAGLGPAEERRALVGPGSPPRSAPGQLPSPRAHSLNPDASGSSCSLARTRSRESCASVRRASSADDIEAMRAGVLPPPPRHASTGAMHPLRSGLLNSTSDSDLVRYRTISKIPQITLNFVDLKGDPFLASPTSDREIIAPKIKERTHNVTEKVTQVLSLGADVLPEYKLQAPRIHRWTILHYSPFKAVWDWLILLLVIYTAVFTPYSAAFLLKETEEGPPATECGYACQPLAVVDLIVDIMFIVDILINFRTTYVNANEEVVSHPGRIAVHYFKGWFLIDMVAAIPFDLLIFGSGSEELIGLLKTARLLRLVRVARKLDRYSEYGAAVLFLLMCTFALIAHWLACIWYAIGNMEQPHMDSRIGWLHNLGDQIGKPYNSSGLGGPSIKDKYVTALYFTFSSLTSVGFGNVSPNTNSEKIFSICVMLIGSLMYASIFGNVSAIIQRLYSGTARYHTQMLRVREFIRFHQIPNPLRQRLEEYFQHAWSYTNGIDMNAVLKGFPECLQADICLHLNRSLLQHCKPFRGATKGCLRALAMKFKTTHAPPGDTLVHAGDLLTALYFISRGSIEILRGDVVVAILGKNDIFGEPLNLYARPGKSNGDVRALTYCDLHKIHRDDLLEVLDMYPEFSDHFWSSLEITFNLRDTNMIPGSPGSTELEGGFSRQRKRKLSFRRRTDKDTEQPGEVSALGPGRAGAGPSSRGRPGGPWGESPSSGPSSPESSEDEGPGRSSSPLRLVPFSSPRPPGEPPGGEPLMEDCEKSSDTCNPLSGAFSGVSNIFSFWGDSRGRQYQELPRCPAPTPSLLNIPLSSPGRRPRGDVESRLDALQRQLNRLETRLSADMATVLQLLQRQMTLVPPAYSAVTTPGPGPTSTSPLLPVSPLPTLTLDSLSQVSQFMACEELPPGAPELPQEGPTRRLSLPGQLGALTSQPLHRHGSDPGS

A short description of experiment [15]: qHTS assay for small molecule activators of the p53 signaling pathway (AID 651743; active = well fitted activation curve with a large enough effect in the signal ratio, not every such curve was filed as active; the % refers to the signal ratio; note: % of control where 0% means no effect). To be noted: HCT-116 p53RE-bla, beta-lactamase FRET ratio, 16 h; activation: stronger effect = higher value. The essentials: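 Cell-based beta-lactamase reporter (p53 response elements, HCT-116 background). After a 5-hour preincubation, cells received compound for 16 hours at 37 C; substrate development ran 2 hours at room temperature.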

A short description of experiment [16]: qHTS assay for small molecule disruptors of the mitochondrial membrane potential - 1 hr assay (AID 651754; calls by dose curve; note: nearly all actives have a fitted effect of over 35% in size; note: potency is the fitted concentration of half-maximal effect). The note with it: series mostly up to 92.2 µM. In outline:
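HepG2, 2,000 cells/well, overnight attachment; cpd or DMSO 1 hr, 37C/5% CO2; Mito-MPS dye 30 min, 37C; fluorescence monomer (490/535) and aggregate (540/590).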

Experiment [17] deals with Nuclear receptor ROR-gamma (Homo sapiens) (UniProt P51449). The experiment can be described thus: qHTS assay for small molecule antagonists of the retinoid-related orphan receptor gamma (ROR-gamma) signaling pathway (AID 651802).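 Note: CHO cells with doxycycline-induced ROR-gamma expression; luciferase reporter luminescence driven by ROR response element; % is set by controls: 0 for no effect and ±100 for the full control effect; nearly all actives have a fitted effect of over 60% in size.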 The note with it: ROR-gamma antagonist cell reporter assay; series mostly up to 92.2 µM. The essentials: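 CHO, TET-inducible ROR + RORE-LUC reporter, 1536-well qHTS. Compound pinned, doxycycline added, 16hr 37C/5% CO2. ONE-Glo, 30 min RT, luminescence; signal drop scored as antagonism.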
Sequence of Nuclear receptor ROR-gamma (Homo sapiens) (P51449 whole entry, looked up): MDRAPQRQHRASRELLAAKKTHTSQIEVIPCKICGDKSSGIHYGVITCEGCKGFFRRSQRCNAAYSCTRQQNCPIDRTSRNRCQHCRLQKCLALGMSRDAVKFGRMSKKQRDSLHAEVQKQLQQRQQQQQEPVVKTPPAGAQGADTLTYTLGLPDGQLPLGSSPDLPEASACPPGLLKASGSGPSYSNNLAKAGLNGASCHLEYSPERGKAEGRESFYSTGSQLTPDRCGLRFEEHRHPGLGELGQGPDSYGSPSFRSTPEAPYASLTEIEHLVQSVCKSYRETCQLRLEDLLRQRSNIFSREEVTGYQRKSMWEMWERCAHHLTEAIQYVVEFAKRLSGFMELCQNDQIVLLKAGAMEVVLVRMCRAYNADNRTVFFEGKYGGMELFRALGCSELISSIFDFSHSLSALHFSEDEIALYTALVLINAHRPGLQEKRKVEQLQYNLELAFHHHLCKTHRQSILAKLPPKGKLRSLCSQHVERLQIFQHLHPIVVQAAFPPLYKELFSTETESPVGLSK

Experiment [18] in a line: qHTS assay for small molecule agonists of the antioxidant response element (ARE) signaling pathway measured by Nrf2-dependant transcriptional activity - cell viability counter screen (AID 720653; active = well fitted curve in the direction sought with a large enough effect in the repeat runs; an effect the other way counts as inactive or inconclusive; note: % is set by controls: 0 for no effect and ±100 for the full control effect). To be noted: ARE-bla HepG2 viability, CellTiter-Glo ATP luminescence, 16 h; stronger effect = lower value. In outline: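 ARE-bla HepG2 cells (2,000/well) rested 5 hrs at 37C/5% CO2, then exposed to compounds in DMSO for 16 hrs. Viability was read in the same wells as intracellular ATP by luminescence, 30 min at room temperature after reagent addition.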

The target of experiment [19] is Vitamin D3 receptor (Homo sapiens) (UniProt P11473). The experiment can be described thus: qHTS assay for small molecule antagonists of vitamin D receptor signaling (AID 588541; calls by dose curve;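 note: receptor activated by calcitriol during compound treatment; % is set by controls: 0 for no effect and ±100 for the full control effect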). To be noted: HEK293T VDR-UAS-bla, beta-lactamase ratio, antagonist mode; series mostly up to 76.7 µM. The essentials: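 VDR-UAS-bla HEK293T cells (2000/well, 2% charcoal-stripped FBS) were treated with titrated compounds plus 1-alpha,25-dihydroxyvitamin D3 (50 nM or 3 nM final) for 16 h at 37 C. CCF4 beta-lactamase fluorescence was read; Hill fits gave IC50.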
Sequence of Vitamin D3 receptor (Homo sapiens) (P11473 whole entry, looked up): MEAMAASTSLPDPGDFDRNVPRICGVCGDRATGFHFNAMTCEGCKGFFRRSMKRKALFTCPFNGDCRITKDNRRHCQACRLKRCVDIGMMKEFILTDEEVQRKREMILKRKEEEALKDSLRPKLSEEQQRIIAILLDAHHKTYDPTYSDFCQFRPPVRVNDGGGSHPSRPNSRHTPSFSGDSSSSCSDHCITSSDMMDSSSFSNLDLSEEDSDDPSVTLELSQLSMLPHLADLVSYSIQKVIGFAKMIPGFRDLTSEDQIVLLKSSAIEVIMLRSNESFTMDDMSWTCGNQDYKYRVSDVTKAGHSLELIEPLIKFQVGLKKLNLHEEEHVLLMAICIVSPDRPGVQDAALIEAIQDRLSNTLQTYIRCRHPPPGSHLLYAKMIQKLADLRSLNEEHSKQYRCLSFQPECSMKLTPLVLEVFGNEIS

Experiment [20] shares this target. In words: qHTS assay for small molecule agonists of vitamin D receptor signaling (AID 588543; calls by dose curve;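 note: 0% = DMSO basal and 100% = reference agonist control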). The note with it: HEK293T VDR-UAS-bla, beta-lactamase ratio, 16 h; series mostly up to 76.8 µM. In outline: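 GeneBLAzer VDR-UAS-bla HEK293T cells in 2% charcoal-stripped FBS medium were dosed with compound titrations for 16 h at 37 °C; CCF4 β-lactamase readout (405 nm ex, 460/530 nm em). EC50 and efficacy from Hill fits, normalized to 50 nM calcitriol (100%) and DMSO (0%).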

Several values for one entry are separate records, joined by “and”; a condition that tells them apart may be missing. Identical values can stand only once. Unmarked numbers belong to inactive results. Records with an inconclusive call do not appear. Activity calls are given as the source filed them. Unless noted, calls come from the whole dose curve; as a rule, active = well fitted curve in the direction sought with a large enough effect; inconclusive = small, poorly fitted or top-dose-only effect, or another doubt; inactive = no such curve, though single readings can be large; an effect the other way counts as inactive or inconclusive.

Sequence of Peroxisome proliferator-activated receptor delta (Homo sapiens) (Q03181 whole entry, looked up): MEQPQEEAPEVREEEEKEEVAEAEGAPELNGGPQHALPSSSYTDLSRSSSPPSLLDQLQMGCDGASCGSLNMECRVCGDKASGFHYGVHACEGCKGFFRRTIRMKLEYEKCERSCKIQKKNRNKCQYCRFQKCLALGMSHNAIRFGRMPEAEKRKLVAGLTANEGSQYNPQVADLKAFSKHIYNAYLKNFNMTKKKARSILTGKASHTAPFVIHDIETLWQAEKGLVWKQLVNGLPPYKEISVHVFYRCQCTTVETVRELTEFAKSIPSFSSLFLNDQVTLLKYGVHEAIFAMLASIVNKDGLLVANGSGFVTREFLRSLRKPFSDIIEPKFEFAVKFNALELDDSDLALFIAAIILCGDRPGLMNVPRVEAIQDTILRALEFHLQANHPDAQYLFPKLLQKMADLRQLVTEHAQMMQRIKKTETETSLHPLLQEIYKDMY

Take `COC(=O)Nc1cccc(OC(=O)Nc2cccc(C)c2)c1`: the Potency was more than 92 µM in experiment [1], 39.8 µM (active) in experiment [2] and 42.2 µM (active) in experiment [16]. In addition, the Potency result in experiment [3], in experiment [7], in [9], in [10], in experiment [11] and in [12] was “inactive” in each case. The Potency result in experiment [14] and in [17] was “inactive” throughout. Moreover, the molecule was called inactive in [4], in experiment [5], in [6] and in experiment [13]. In addition, in experiment [8], the caspase-3 activation is 0.0585%. Moreover, the activation in experiment [15] is -2.65%. The max response in experiment [18] was -11.1%.

On to `C=CC(=O)OC`, for which the Potency in experiment [1] is more than 92 µM. Also, the Potency entry in [2], in [3], in experiment [7], in experiment [10], in experiment [12] and in experiment [14] was “inactive” each time. Besides, the Potency result in experiment [16] and in [17] was “inactive” throughout. In addition, the result in experiment [4], in experiment [6], in [13], in experiment [19] and in experiment [20] was inactive. In addition, the caspase-3 activation in experiment [8] is 2%. Moreover, the activation in experiment [15] was -0.53%. In addition, in experiment [18], the max response was 8.65%.

Regarding `Oc1cccc(Cl)c1Cl`, in [1], the Potency is more than 92 µM. Moreover, the Potency result in experiment [2], in experiment [3], in [10], in [11], in experiment [12] and in experiment [16] was “inactive” each time. The Potency entry in [17] was “inactive”. In addition, the molecule was classed as inactive in experiment [4], in [5], in experiment [6] and in experiment [13]. Besides, the caspase-3 activation in [8] was 0.0996%. Also, in experiment [15], the activation is 0.548%. Moreover, the max response in experiment [18] is 0.417%.

Regarding `Cc1cc(N=Nc2ccccc2C)ccc1N`, the Potency in [1] was more than 92 µM. For the same molecule, the result in [5], in experiment [6], in [13], in [19] and in experiment [20] was inactive. The Potency entry in experiment [7], in experiment [9], in [10], in experiment [11], in experiment [12] and in experiment [14] was “inactive” in each case. Also, the Potency result in experiment [17] is “inactive”. Besides, in [8], the caspase-3 activation was -5.62%. For the same molecule, the activation in experiment [15] is -4.82% and -5.43%. For the same molecule, in experiment [18], the max response was -2.89% and 2.65%.

Regarding `O=C(O)C(Br)CBr` (stereo not given), the Potency result in experiment [3], in [7], in experiment [9], in experiment [10], in [11] and in experiment [12] was “inactive” each time. Further, the Potency result in [14], in experiment [16] and in experiment [17] was “inactive” throughout. In addition, the outcome in experiment [4], in experiment [6] and in [13] was inactive. Also, in [8], the caspase-3 activation is 1.8%. Further, in experiment [15], the activation is 3.2%. For the same molecule, the max response in experiment [18] was 0.981%.

As to `O=S(=O)(Cl)c1ccccc1`, the Potency in experiment [1] was more than 92 µM. Besides, the viability change, negative = cytotoxic in [2] is -100% (active). Besides, the outcome in experiment [4], in [5], in [6], in experiment [13], in experiment [19] and in experiment [20] was inactive. Besides, the Potency entry in experiment [7], in experiment [9], in experiment [10], in experiment [11], in experiment [12] and in experiment [14] was “inactive” each time. Besides, in experiment [8], the caspase-3 activation is -0.803%. Moreover, in [18], the max response is 9.62% and -3.03%.

For the molecule `Cc1ccc([N+](=O)[O-])cc1`, the Potency in [1] was more than 92 µM. Besides, the Potency entry in experiment [2], in experiment [3], in experiment [7], in [9], in [10] and in experiment [12] was “inactive” throughout. Also, the Potency result in [14], in experiment [16] and in [17] was “inactive” each time. The call in [4], in experiment [5], in [6], in experiment [13], in experiment [19] and in experiment [20] was inactive. The activation in [15] was -4.73%. For the same molecule, the max response in experiment [18] is -6.34%.
